# In the library only some 3.9% were active in any assay of this set; here they are far more common.
# CF NFkB inh – inhibitors of PAF-induced NF-kB signaling, primary screen, cell-based, GFP fluorescence, uHTS; KKLEB NF-kB-GFP reporter, GFP fluorescence overnight; inhibition, % at 5 µM; actives 0.86% (n = 360,000); AID 588850, 2011;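 active = at least 50% inhibition at 5 µM, scaled per plate between neutral and stimulator controls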;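 note: PAF is a Pseudomonas aeruginosa culture filtrate used as stimulus; plate controls were PAF-stimulated DMSO wells for no effect and unstimulated DMSO wells for full effect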
# KKLEB cytotox – cytotoxicity in KKLEB CF airway cells, primary screen, cytotoxicity control for CF NF-kB inhibitor project, cell-based, uHTS, fluorescence assay plates; actives 0.36% (n = 360,000); activity change (cytotoxicity), % at 5 µM; KKLEB CF airway cells viability, ATPlite luminescence, overnight; active compounds read low; cells stimulated with P. aeruginosa culture filtrate; AID 602141, 2011;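 active = corrected activity change at or below -50% at 5 µM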
# TROY NFkB inh – inhibitors of TROY-driven NF-kB signaling, primary screen, Q293 LMP1-TROYcd cells, NF-kB luciferase, uHTS; Q293 LMP1-TROYcd NF-kB luciferase reporter, 4 h; inhibition, % at 10 µM; actives 0.98% (n = 360,000); AID 1347056, 2019;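 active = compounds whose plate-normalised and pattern-corrected inhibition of the luciferase reporter signal at the single screening dose is 50% or more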
# Peg3 prom inh – Peg3 promoter-driven luciferase inhibitors, primary screen, cell-based, HeLa, luciferase luminescence; HeLa PEG-Prom luciferase reporter, overnight; inhibition, % at 20 µM; actives 1.7% (n = 360,000);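 active = inhibition of at least 50% at 20 µM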
# HIF-2a inh – HIF-2a reporter inhibitors, primary screen, luminescence, 786-0 RCC cells; 786-0 RCC cells HIF-2a reporter, luciferase luminescence, overnight; inhibition, % at 18.8 µM; actives 0.72% (n = 360,000); AID 624352, 2012;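 active = inhibition of the luminescence signal of 40% or more relative to plate controls, in a single-dose primary screen at 18.75 µM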
# TWEAK-Fn14 inh – inhibitors of TWEAK-Fn14 signaling, primary screen, luciferase reporter cells, uHTS | TWEAK-stimulated Fn14 reporter cells, luciferase luminescence, 8 h | AID 1159606, 2016 | inhibition, % at 10 µM | actives 2% (n = 360,000); in the data active = inhibition above about 50%
# The depositor's hits bear a star; . = not tested or not shown.
SMILES,CF NFkB inh,KKLEB cytotox,TROY NFkB inh,Peg3 prom inh,HIF-2a inh,TWEAK-Fn14 inh
CCOc1ccc(Nc2nc(NCC3CCCO3)c3ccccc3n2)cc1 (configuration not stated),30.0,-25.0,47.7,5.6,-38.1,27.4
COc1cc(S(=O)(=O)NCc2cccnc2)c(OC)cc1Br,19.0,-10.5,50.3*,12.9,13.0,8.8
NCC1CCN(c2nc3ccccc3c3c2CCCC3)CC1,14.7,-3.0,11.8,102.1*,-5.0,-14.8
CCOc1cc(C(=O)Nc2cc3c(cc2N2CCOCC2)n(C)c(=O)n3C)cc(OCC)c1OCC,-13.8,0.8,-8.8,-9.3,11.0,-25.6
COc1ccc(C(=O)Nc2ccc3oc(Cc4ccc(Cl)cc4)nc3c2)cc1OC,-21.5,4.3,18.7,-23.6,-39.1,52.0*
O=C(Nc1cccc(/C=C/c2nc3ccccc3c(=O)[nH]2)c1)c1ccccc1Cl,2.9,-9.6,37.9,-12.7,-231.6,71.6*
O=[N+]([O-])c1ccc(-c2nc3ccc([N+](=O)[O-])cc3[nH]2)cc1,13.9,-10.6,9.4,-213.3,-218.1,-49.0
COc1ccc2cnn(Cc3ccccc3)c(=O)c2c1OC,1.0,-6.5,50.9*,-153.9,-68.4,27.8
Cc1ccccc1OCc1nc2ccccc2c(=O)n1/N=C/c1cn[nH]c1-c1ccc(Br)cc1,30.8,-11.6,-33.1,61.4*,-5.3,15.0
CCOC(=O)/C(C#N)=N/Nc1ccc(S(=O)(=O)N2CCc3ccccc32)cc1,27.0,-7.3,52.2*,26.9,-1.1,36.1
CCN(CC)C(=O)c1cccc(-c2csc(C(O)c3cccc(Cl)c3)n2)c1 (configuration not stated),-5.9,-2.7,45.1,30.3,10.8,61.4*
Cc1[nH]nc2c1C(c1ccc(O)cc1)C1=C(CC(C)(C)CC1=O)N2 (configuration not stated),-11.3,0.0,-1.7,2.5,-30.1,-21.1
C=CCc1c(OC)ccc2ccc(=O)oc12,23.5,-15.1,15.9,8.2,1.7,8.5
COc1cc(C)c2sc3ccccc3c(=O)c2c1NCCN(C)C,-28.8,-19.0,-71.3,100.4*,-34.5,-102.7
Cc1cc(C(=O)Nc2nc(C)c(C(=O)N(C)C)s2)ccc1[N+](=O)[O-],4.2,-14.0,61.8*,-139.7,-100.7,53.5*
CC(=O)c1ccc(NC(=S)NCCCn2ccnc2)cc1,-17.7,6.1,-0.2,-15.0,-7.2,-25.7
CCC1(C)Cc2ccccc2-c2nc(NCCO)n(-c3ccc(C)cc3)c(=O)c21 (configuration not stated),-5.8,1.1,54.2*,-33.6,-17.6,42.3
COc1cc2nc(Nc3ccc(C)c(Cl)c3)nc(N)c2cc1OC,-1.1,-51.4*,32.7,113.9*,-18.9,101.8*
CC[C@H](C)Cc1cn([C@@H](CCCCNC(=O)OC(C)(C)C)C(=O)NCCCCCCCCCCC(=O)N2CCN(C(=O)OC(C)(C)C)CC2)nn1,0.3,-7.2,39.5,26.3,0.7,59.0*
COc1cccc(CN(C)C[C@@H]2OCc3cnnn3CCCC(=O)N([C@H](C)CO)C[C@H]2C)c1,-10.7,4.8,4.1,-1.2,6.9,-1.0
COC(=O)c1ccc(CSc2ncnc3sc(C)c(C)c23)o1,19.7,10.1,3.9,12.9,13.7,-10.7
Cc1cccc(C(=O)N2CCC(=O)N(C(COCc3ccc(Cl)cc3)Cc3ccccc3)CC2)c1 (configuration not stated),-3.4,3.1,-9.5,19.9,21.4,-19.2
Cc1nn(CC(=O)NCCCN2CCC(N3CCCCC3)CC2)c(=O)c2cc(-c3ccccc3)nn12,-7.1,-8.4,3.6,77.9*,5.0,3.0
CCOC(=O)N1CCC(NC(=O)CSc2cc(=O)n(C)c3ccccc23)CC1,3.3,-8.2,21.1,13.6,-0.6,1.9
Cc1ccc2cc(CN(Cc3ccco3)C(=O)NCc3ccccc3)c(=O)[nH]c2c1C,-0.8,-11.5,50.2*,-235.9,-107.9,21.8
COC(=O)c1ccc2nc(-c3ccc(OC)c(OC)c3)c(Cc3ccc(OC)cc3C)n2c1,16.0,-16.4,5.9,1.8,11.7,-13.3
COc1ccccc1C(=O)NCc1ccc(-c2nc3ccccc3s2)cc1,7.5,-9.9,45.1,-19.6,21.9,75.8*
COCCN(C(=O)c1csnn1)C(C(=O)NC1CCCC1)c1ccccc1F (configuration not stated),-20.7,11.9,16.6,11.0,15.7,65.8*
CC(C)(C)NC(=S)Nc1ccc(Br)cc1,0.5,9.7,-8.2,-34.6,-33.9,7.4
